Reference: PubChem BioAssay (NCI)
Compounds without any hit were thinned out: in the full panel of roughly 79,000, 15% have a hit. Active and inactive are the calls of the source. Rule as the data show it: active = growth inhibition above about 70%; inactive = the rest.

What was measured:
[1] = NCI Yeast Anticancer Drug Screen. Data for the rad50 strain (AID 155);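 also: 0% = growth of vehicle-only cultures of the same strain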; details: S. cerevisiae rad50 strain growth inhibition, hits give high values
In short: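 Cells are treated with compound, grown, and their growth is then scored against vehicle-only cultures of the same repair-deficient yeast strain.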

[2] = NCI Yeast Anticancer Drug Screen. Data for the mec2-1 strain (AID 157); details: S. cerevisiae mec2-1 strain, hits give high values
In short: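 Strain: mec2-1 (DNA repair/cell cycle alteration). Compound exposure, then growth measured; inhibition expressed relative to vehicle.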

[3] = NCI Yeast Anticancer Drug Screen. Data for the sgs1 mgt1 strain (AID 161);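 also: 0% = growth of cultures given vehicle only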; details: S. cerevisiae sgs1 mgt1 strain, hits give high values
In short: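 Read-out: growth inhibition vs vehicle controls. Cells: mutant yeast strain deficient in DNA damage repair.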

[4] = NCI Yeast Anticancer Drug Screen. Data for the cln2 rad14 strain (AID 165);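 also: 0% = growth equal to vehicle treated cultures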; details: S. cerevisiae cln2 rad14 strain, hits give high values
In short: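 Compounds are applied to the cln2 rad14 yeast strain, and growth is then compared with that of vehicle-treated cultures to give inhibition.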

[5] = NCI Yeast Anticancer Drug Screen. Data for the bub3 strain (AID 167); details: S. cerevisiae bub3 mutant strain, hits give high values
In short: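 Part of a panel of yeast mutants defective in DNA damage repair or cell cycle regulation. Each strain is grown with compound, and inhibition is calculated relative to solvent-treated cultures.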

[6] = NCI Yeast Anticancer Drug Screen. Data for the mlh1 rad18 strain (AID 175); details: S. cerevisiae mlh1 rad18 strain growth inhibition, hits give high values
In short: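 Read-out is yeast growth inhibition, calculated against vehicle-only controls. The compound was applied to a strain engineered with DNA damage repair alterations.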

[7] = at 5.0 µM (retest, dose inferred, filed as 0.5)
[8] = at 50.0 µM (retest, dose inferred, filed as 5.0)

Measured: growth inhibition

COc1ccc(CN2CCCN(Cc3ccc(OC)cc3OC)C2c2ccc(N(CCCl)CCCl)cc2)c(OC)c1
active: [1]; at 50.0 µM 71% | [6]; [8] 95%
inactive: [1]; [7] 2% | [1]; [8] 49% | [2]; [7] -9% | [2]; [8] 8% | [2]; at 50.0 µM 22.8% | [3]; [7] -5% | [3]; [8] 42% | [3]; at 50.0 µM 60.8% | [4]; [7] -8% | [4]; [8] 43% | [4]; at 50.0 µM 30.3% | [5]; [7] -8% | [5]; [8] -3% | [5]; at 50.0 µM 5.25% | [6]; [7] 55% | [6]; at 50.0 µM 53.9%

CC1=C(O)C(=O)C=C2C1=CC=C1[C@@]2(C)CC[C@@]2(C)[C@@H]3C[C@](C)(C(=O)O)CC[C@]3(C)CC[C@]12C
inactive: [1]; [7] 65%
active: [1]; [8] 96% | [1]; at 50.0 µM 90% | [2]; [7] 74% | [2]; [8] 98% | [2]; at 50.0 µM 93.5% | [3]; [7] 83% | [3]; [8] 99% | [3]; at 50.0 µM 93.6% | [4]; [7] 92% | [4]; [8] 98% | [4]; at 50.0 µM 91% | [5]; [7] 95% | [5]; [8] 99% | [5]; at 50.0 µM 92.5% | [6]; [7] 74% | [6]; [8] 97% | [6]; at 50.0 µM 84%

CCC[CH2][Sn]1([CH2]CCC)[O]C(=O)c2cccc(OC)c2[O]1
active: [1]; [7] 93% | [1]; [8] 99% | [1]; at 50.0 µM 97.8% | [2]; [7] 95% | [2]; [8] 99% | [2]; at 50.0 µM 98% | [3]; [7] 93% | [3]; [8] 98% | [3]; at 50.0 µM 99.2% | [4]; [7] 93% | [4]; [8] 98% | [4]; at 50.0 µM 98.4% | [5]; [7] 94% | [5]; [8] 97% | [5]; at 50.0 µM 98.4% | [6]; [7] 88% | [6]; [8] 98% | [6]; at 50.0 µM 98.9%

CN(C)CCBr
inactive: [1]; at 50.0 µM 38% | [2]; [7] 16% | [3]; [7] 61% | [4]; [7] -1% | [4]; at 50.0 µM 64.2% | [5]; [7] -10% | [5]; at 50.0 µM 55.6% | [6]; [7] 49%
active: [1]; [7] 86% | [1]; [8] 95% | [2]; [8] 92% | [2]; at 50.0 µM 88.1% | [3]; [8] 94% | [3]; at 50.0 µM 92.9% | [4]; [8] 84% | [5]; [8] 81% | [6]; [8] 95% | [6]; at 50.0 µM 96.7%

NC[CH2][Sn]([c]1ccccc1)([CH]1CCCCC1)[CH]1CCCCC1
active: [1]; [7] 99% | [1]; [8] 98% | [1]; at 50.0 µM 99% | [2]; [7] 100% | [2]; [8] 99% | [2]; at 50.0 µM 98.7% | [3]; [7] 100% | [3]; [8] 99% | [3]; at 50.0 µM 93.3% | [4]; [7] 98% | [4]; [8] 98% | [4]; at 50.0 µM 97.5% | [5]; [7] 98% | [5]; [8] 98% | [5]; at 50.0 µM 98.5% | [6]; [7] 100% | [6]; [8] 98% | [6]; at 50.0 µM 98.9%

C(#C[PH+](c1ccccc1)c1ccccc1)c1ccccc1.C(#C[PH+](c1ccccc1)c1ccccc1)c1ccccc1.C(#C[PH+](c1ccccc1)c1ccccc1)c1ccccc1.[C-]#[O+].[C-]#[O+].[C-]#[O+].[Cr]
inactive: [1]; [7] 29% | [1]; [8] 35% | [2]; [7] 31% | [2]; [8] 27% | [3]; [7] 14% | [3]; [8] 17% | [4]; [7] 31% | [4]; [8] 39% | [5]; [7] 44% | [5]; [8] 39% | [6]; [7] 0% | [6]; [8] 37%
active: [1]; at 50.0 µM 83.2% | [2]; at 50.0 µM 87% | [3]; at 50.0 µM 86.8% | [4]; at 50.0 µM 84.5% | [5]; at 50.0 µM 88.2% | [6]; at 50.0 µM 82.5%

CCOP(=S)(OCC)SCc1c(C)c(C)c(CSP(=S)(OCC)OCC)c(C)c1C
inactive: [1]; [7] 1% | [1]; [8] -11% | [1]; at 50.0 µM -4.3% | [2]; [7] -4% | [2]; [8] -2% | [2]; at 50.0 µM -3.75% | [3]; [7] -8% | [3]; [8] 2% | [3]; at 50.0 µM -12.2% | [4]; [7] 1% | [4]; [8] -10% | [4]; at 50.0 µM 45% | [5]; [7] -4% | [5]; [8] -4% | [5]; at 50.0 µM -0.65% | [6]; [7] 2% | [6]; [8] -5% | [6]; at 50.0 µM 8.8%

CC1CCC2(OC1)OC1C(O)C3C4CCC5CC(OC6OC(CO)C(OC7OC(CO)C(O)C(OC8OCC(O)C(O)C8O)C7OC7OC(CO)C(O)C(OC8OC(CO)C(O)C(O)C8O)C7O)C(O)C6O)C(O)CC5(C)C4CCC3(C)C1C2C (configuration not stated)
active: [1]; [7] 95% | [1]; [8] 99% | [1]; at 50.0 µM 93.2% | [2]; [7] 97% | [2]; [8] 99% | [2]; at 50.0 µM 94% | [3]; [7] 93% | [3]; [8] 99% | [3]; at 50.0 µM 93.8% | [4]; [7] 72% | [4]; [8] 99% | [4]; at 50.0 µM 92.3% | [5]; [7] 97% | [5]; [8] 99% | [5]; at 50.0 µM 93.2% | [6]; [7] 96% | [6]; [8] 98% | [6]; at 50.0 µM 88%

[C-]#[O+].[C-]#[O+].[CH3][Sn]([CH3])[c]1ccccc1.[Fe+5].[c-]1[c-][c-][cH-][c-]1
inactive: [1]; [7] 7% | [2]; [7] 4% | [3]; [7] 9% | [4]; [7] -8% | [5]; [7] -7% | [6]; [7] 7%
active: [1]; [8] 82% | [1]; at 50.0 µM 95.3% | [2]; [8] 87% | [2]; at 50.0 µM 98% | [3]; [8] 88% | [3]; at 50.0 µM 94.7% | [4]; [8] 85% | [4]; at 50.0 µM 95.3% | [5]; [8] 90% | [5]; at 50.0 µM 98% | [6]; [8] 90% | [6]; at 50.0 µM 94%
